Consider 33 molecules from PubChem BioAssay (NCATS).

Results filed as inconclusive are left out. Some structures have more than one record in an assay (separate samples or runs), and their calls can disagree. Calls of active or inactive are those of the source. Calls follow the shape of the dose curve; as a rule, active = well fitted curve in the direction sought with a large enough effect; inconclusive = small, poorly fitted or top-dose-only effect, or another doubt; inactive = no such curve, though single readings can be large; an effect the other way counts as inactive or inconclusive.

Assay [1] concerns the target Beta-2 adrenergic receptor (Homo sapiens) (UniProt P07550). Kind of assay: qHTS validation assay of beta-arrestin-biased ligands of beta2-adrenergic receptor (AID 485366). The method, boiled down: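 Values derive from curve-fitted %Activity of a luminescent beta-arrestin recruitment reporter; compounds tested up to 46 microM on Tango cells for 18 hr at 37 degrees C, 5% CO2.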
On the technique in general: In qHTS, concentration-response curves come from the screen itself.

The target in assay [2] is Thioredoxin reductase 1, cytoplasmic (Rattus norvegicus) (UniProt O89049). Kind of assay: qHTS Assay for Substrates of Mammalian Selenoprotein Thioredoxin Reductase 1 (TrxR1) (AID 488772).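 Also: NADPH fluorescence in the first read after selenite addition and not the 8 min delta; series mostly up to about 57 µM; a drop in NADPH fluorescence below the no-compound background marks a TrxR1 substrate.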 The method, boiled down:
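Quantitative HTS in Tris-HCl buffer at pH 7.5 with EDTA and Tween-20, using rat TrxR1, 400 uM NADPH and 400 uM selenite (final). A fall in initial NADPH fluorescence relative to background marked substrate behaviour.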

Assay [3] shares this target. Kind of assay: qHTS Assay for Inhibitors of Mammalian Selenoprotein Thioredoxin Reductase 1 (TrxR1) (AID 488773). Also: nearly all actives have a fitted effect of over 40% in size. Also: potency is read from the fitted curve at half-maximal effect. The settings on record: Potency: inhibition. The gist of the method: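 Steps: enzyme (90 nM) plus NADPH (400 uM final), 5 min at ~22 deg C; compound added, 15 min; selenite (400 uM final) added; fluorescence followed for 8 min. Concentration-response curves derived from the normalized delta values.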

Assay [4] concerns the target Flap endonuclease 1 (Homo sapiens) (UniProt P39748). Kind of assay: qHTS Validation Assay for the Inhibitors of Human Flap endonuclease 1 (FEN1) (AID 488816). The gist of the method:
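Readings taken at 0 and 15 min after starting the reaction with 50 nM (final) substrate supplied the signal. Compounds had first sat with 10 nM FEN1 reagent for 15 min at room temperature. Values come from Hill-equation concentration-response fits.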

Assay [5] deals with M-phase phosphoprotein 8 (Homo sapiens) (UniProt Q99549). The assay can be described thus: qHTS Validation Assay for Inhibitors for MPP8 Chromodomain Interactions with Methylated Histone Tails (AID 488949). Also: nearly all actives have a fitted effect of over 55% in size. Also: potency is read from the fitted curve at half-maximal effect. The method, boiled down:
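MPP8 (50 nM) was pre-bound to 50 nM biotinylated H3(1-18)K9me3 peptide in PBS pH 7.4 with 0.01% Tween-20. Compounds were then added for 30 min at room temperature, and complex disruption was read by AlphaScreen with streptavidin donor and nickel-chelate acceptor beads.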

For assay [6], the target named is Chromobox protein homolog 1 (Homo sapiens) (UniProt P83916). The assay can be described thus: qHTS Validation Assay for Inhibitors of HP1-beta Chromodomain Interactions with Methylated Histone Tails (AID 488953). Also: nearly all actives have a fitted effect of over 50% in size. Also: potency is read from the fitted curve at half-maximal effect. The gist of the method:
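HP1-beta (50 nM) preformed 30 min with biotinylated H3(1-18)K9me3 peptide (50 nM) in PBS pH 7.4, 0.01% Tween-20. Compounds added for 30 min at room temperature. Complex disruption read by AlphaScreen with streptavidin donor/nickel chelate acceptor beads (10 ug/mL each).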

Assay [7] has as its target Methanococcus maripaludis chaperonin (MmCpn) (UniProt Q6LX38). The assay can be described thus: High-Throughput Screening for Modulators of Cytosolic Chaperonin Activity: MmCpn Primary Screen (AID 488978).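 Also: 50 nM MmCpn enzyme hydrolysing 30 µM ATP at 37 °C.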 The gist of the method: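 MmCpn at 50 nM final was preincubated 5 min at RT with compound. ATP was then added at 30 uM final for 10 min at 37 C. ADP formed was detected by Transcreener HTRF (665/590 nm).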

The target in assay [8] is ATP-dependent 6-phosphofructokinase (Trypanosoma brucei brucei) (UniProt O15648). The assay can be described thus: qHTS Validation Assay to Find Inhibitors of T. brucei phosphofructokinase (AID 485368). The method, boiled down: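 Enzyme reaction in triethanolamine buffer pH 8.0 with 5 mM MgCl2, 0.01% Tween20 and 0.1% BSA; PFK 1.25 nM, F6P 0.5 mM, ATP 0.1 mM, 45 min RT. ADP quantified by ADP-Glo.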

A short description of assay [9]: Quantitative high throughput screen for delayed death inhibitors of the malarial parasite plastid, 96 hour incubation (AID 488745). Also: nearly all actives have a fitted effect of over 70% in size. Also: potency is read from the fitted curve at half-maximal effect. The gist of the method: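 Luciferase-expressing P. falciparum in erythrocytes (2% hematocrit, 0.1% parasitemia) incubated with compound for 96 h at 37 C, 5% CO2, in RPMI 1640 with 0.5% Albumax. Growth inhibition read as decreased luminescence.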

A short description of assay [10]: Quantitative high throughput screen for delayed death inhibitors of the malarial parasite plastid, 48 hour incubation (AID 488752). Also: nearly all actives have a fitted effect of over 65% in size. Also: potency is read from the fitted curve at half-maximal effect. The gist of the method:
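Erythrocytes infected with firefly luciferase-expressing P. falciparum (2% hematocrit, 0.1% parasitemia) cultured with compound for 48 h at 37 C, 5% CO2, in RPMI 1640/0.5% Albumax. Growth inhibition read as loss of luminescence.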

Sequence of ATP-dependent 6-phosphofructokinase (Trypanosoma brucei brucei) (O15648 whole entry, looked up): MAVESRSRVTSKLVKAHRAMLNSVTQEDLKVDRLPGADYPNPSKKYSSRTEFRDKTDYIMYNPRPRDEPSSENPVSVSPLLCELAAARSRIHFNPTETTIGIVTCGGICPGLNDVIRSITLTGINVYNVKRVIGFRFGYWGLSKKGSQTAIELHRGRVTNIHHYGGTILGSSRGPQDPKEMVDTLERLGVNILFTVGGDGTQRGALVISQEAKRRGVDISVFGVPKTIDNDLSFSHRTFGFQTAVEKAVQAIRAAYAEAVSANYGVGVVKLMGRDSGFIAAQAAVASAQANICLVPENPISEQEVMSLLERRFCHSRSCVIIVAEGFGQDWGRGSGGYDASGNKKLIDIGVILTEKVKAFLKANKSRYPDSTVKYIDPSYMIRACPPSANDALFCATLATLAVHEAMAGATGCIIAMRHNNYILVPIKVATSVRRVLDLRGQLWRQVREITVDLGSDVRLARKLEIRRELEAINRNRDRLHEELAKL
Sequence of M-phase phosphoprotein 8 (Homo sapiens) (Q99549 whole entry, looked up): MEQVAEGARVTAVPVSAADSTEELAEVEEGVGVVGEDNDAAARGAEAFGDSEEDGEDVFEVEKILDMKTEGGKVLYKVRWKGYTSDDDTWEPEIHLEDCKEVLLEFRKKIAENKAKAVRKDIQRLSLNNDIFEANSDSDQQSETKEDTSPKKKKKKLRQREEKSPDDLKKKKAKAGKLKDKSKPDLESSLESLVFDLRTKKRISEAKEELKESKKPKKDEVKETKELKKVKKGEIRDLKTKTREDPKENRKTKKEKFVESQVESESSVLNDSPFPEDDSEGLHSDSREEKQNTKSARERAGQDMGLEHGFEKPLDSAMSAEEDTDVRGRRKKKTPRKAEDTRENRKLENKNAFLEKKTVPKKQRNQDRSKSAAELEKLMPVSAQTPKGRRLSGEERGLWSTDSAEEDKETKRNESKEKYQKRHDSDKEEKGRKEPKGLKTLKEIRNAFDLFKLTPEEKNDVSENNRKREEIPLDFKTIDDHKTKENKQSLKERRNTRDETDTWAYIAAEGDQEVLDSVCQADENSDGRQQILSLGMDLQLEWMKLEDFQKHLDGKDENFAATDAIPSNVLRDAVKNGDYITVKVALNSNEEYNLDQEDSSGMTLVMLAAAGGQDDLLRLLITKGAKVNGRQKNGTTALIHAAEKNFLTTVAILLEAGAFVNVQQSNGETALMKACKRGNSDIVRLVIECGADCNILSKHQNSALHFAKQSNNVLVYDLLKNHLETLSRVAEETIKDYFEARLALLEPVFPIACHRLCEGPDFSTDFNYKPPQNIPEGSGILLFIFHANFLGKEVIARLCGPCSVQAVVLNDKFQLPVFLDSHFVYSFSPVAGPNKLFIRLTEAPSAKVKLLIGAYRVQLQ
Sequence of Chromobox protein homolog 1 (Homo sapiens) (P83916 whole entry, looked up): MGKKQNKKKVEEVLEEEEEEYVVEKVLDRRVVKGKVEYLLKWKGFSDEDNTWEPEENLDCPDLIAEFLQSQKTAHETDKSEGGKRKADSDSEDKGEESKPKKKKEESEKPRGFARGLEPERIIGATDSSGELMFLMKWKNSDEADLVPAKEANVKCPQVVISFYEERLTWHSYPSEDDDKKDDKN
Sequence of Methanococcus maripaludis chaperonin (MmCpn) (Q6LX38 1-543): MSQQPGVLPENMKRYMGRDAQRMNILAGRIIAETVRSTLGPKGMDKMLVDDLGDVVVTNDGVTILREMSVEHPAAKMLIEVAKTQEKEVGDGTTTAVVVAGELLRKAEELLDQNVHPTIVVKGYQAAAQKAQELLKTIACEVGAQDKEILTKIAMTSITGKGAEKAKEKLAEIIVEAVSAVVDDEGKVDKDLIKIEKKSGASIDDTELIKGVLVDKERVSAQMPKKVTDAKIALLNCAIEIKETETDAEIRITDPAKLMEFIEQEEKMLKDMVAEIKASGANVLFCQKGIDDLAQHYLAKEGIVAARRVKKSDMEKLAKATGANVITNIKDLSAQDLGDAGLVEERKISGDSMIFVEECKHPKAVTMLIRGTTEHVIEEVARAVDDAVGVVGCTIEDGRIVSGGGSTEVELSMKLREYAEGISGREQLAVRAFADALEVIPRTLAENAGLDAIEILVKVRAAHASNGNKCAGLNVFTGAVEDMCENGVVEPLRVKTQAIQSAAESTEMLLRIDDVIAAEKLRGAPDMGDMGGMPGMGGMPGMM
Sequence of Thioredoxin reductase 1, cytoplasmic (Rattus norvegicus) (O89049 whole entry, looked up): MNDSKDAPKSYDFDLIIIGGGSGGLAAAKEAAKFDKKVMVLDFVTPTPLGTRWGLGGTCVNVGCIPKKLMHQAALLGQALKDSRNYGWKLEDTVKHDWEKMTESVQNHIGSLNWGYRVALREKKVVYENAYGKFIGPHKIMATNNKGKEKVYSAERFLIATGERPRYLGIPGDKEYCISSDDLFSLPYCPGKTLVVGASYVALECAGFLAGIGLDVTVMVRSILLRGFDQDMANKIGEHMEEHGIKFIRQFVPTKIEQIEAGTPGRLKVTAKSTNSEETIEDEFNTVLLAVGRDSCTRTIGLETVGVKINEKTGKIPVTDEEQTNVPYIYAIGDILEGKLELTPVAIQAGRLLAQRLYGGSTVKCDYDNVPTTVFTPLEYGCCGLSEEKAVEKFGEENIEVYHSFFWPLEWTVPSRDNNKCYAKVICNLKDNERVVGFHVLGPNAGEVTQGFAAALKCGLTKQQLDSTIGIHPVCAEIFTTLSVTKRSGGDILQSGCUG
Sequence of Beta-2 adrenergic receptor (Homo sapiens) (P07550 whole entry, looked up): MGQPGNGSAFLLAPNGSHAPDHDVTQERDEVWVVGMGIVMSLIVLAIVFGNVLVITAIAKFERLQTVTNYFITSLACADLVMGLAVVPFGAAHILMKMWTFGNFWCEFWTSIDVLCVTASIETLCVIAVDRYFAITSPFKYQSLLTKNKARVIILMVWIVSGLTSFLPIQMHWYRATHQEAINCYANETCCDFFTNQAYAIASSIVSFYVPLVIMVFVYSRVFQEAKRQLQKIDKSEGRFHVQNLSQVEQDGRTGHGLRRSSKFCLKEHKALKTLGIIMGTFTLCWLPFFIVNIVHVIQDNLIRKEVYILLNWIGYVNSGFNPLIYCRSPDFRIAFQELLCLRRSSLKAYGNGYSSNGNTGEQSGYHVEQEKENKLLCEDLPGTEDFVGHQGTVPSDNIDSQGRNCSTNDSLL
Sequence of Flap endonuclease 1 (Homo sapiens) (P39748 whole entry, looked up): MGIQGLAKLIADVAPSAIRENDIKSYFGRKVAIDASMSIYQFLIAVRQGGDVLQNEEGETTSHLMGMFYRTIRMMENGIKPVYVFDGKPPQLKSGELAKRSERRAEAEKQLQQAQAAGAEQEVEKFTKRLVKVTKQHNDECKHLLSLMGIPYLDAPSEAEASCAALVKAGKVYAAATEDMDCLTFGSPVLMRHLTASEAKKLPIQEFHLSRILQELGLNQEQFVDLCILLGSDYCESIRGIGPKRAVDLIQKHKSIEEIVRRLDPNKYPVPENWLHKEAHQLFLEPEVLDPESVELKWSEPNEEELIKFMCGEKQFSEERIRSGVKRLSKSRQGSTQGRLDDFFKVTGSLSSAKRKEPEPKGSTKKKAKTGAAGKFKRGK

Consider `Cc1ccc([N+](=O)[O-])cc1S(=O)(=O)N(C)C`, for which the molecule was called inactive in [1], in [2] and in assay [7]. The Potency entry in assay [3], in assay [4], in [5] and in [6] was “inactive” each time.
For the molecule `N#CC(C#N)=C(N)/C(C#N)=C/c1ccc(O)cc1`, the Potency entry in assay [8], in assay [9], in assay [10], in [4] and in assay [5] was “inactive” each time. For the same molecule, the molecule was classed as inactive in assay [2] and in assay [7].
For `CC[C@@H]1Cc2cc(O)ccc2C2=C1c1ccc(O)cc1C[C@H]2CC`, the Potency result in [8], in assay [9], in assay [3] and in assay [4] was “inactive” each time. Moreover, the Potency in assay [10] was 13.1 µM (active); in assay [5] it was 35.5 µM (active) and inactive; in [6], 31.6 µM (active). The call in assay [2] and in assay [7] was inactive.
As to `Nc1nc2c(cnn2CCc2ccccc2)c2nc(-c3ccco3)nn12`, the result in assay [1], in assay [2] and in assay [7] was inactive. In addition, the Potency result in assay [3], in assay [4], in [5] and in assay [6] was “inactive” throughout.
On to `[Li+]`, for which the call in assay [1], in [2] and in [7] was inactive. Besides, the Potency result in assay [5] and in [6] was “inactive” each time.
With `O=C1NC(=O)c2cc(Nc3ccccc3)c(Nc3ccccc3)cc21`, the molecule was called inactive in assay [1], in assay [2] and in assay [7]. The Potency entry in assay [3] and in [4] was “inactive” throughout. Besides, in [5], the Potency is 31.6 µM (active).
For the molecule `Nc1nc2ccc(Cl)cc2c2nc(-c3ccco3)nn12`, the Potency result in assay [8], in [9], in [10] and in [6] was “inactive” throughout. Besides, the call in assay [2] and in assay [7] was inactive.
As for `CCCCCCC(=O)OC1CC(C)(C)NC(C)(C)C1`, the molecule was called inactive in assay [1], in [2] and in [7]. The Potency entry in [3] and in [6] was “inactive” in each case.
On to `CCCCCCCCCCC(C)(C)C(=O)Nc1c(OC)cc(OC)cc1OC`, for which the call in assay [1], in assay [2] and in assay [7] was inactive. Further, the Potency entry in [3], in assay [4], in assay [5] and in [6] was “inactive” in each case.
Regarding `CCc1ccc2c(-c3cccc(Cl)c3)nc(=O)n(CC)c2n1`, the outcome in assay [1], in assay [2] and in [7] was inactive. The Potency entry in assay [3], in assay [4], in assay [5] and in assay [6] was “inactive” in each case.
Regarding `CN1Cc2sccc2C(c2ccc(O)c(O)c2)C1` (stereo not drawn), the molecule was called inactive in assay [1], in [2] and in assay [7]. In addition, in [3], the Potency was 16.8 µM (active). Further, the Potency result in assay [4] and in assay [5] was “inactive” throughout.
For `NC(=Nc1ccccc1)NC(=O)c1nc(Cl)c(N)nc1N`, the result in assay [1], in assay [2] and in assay [7] was inactive. In addition, the Potency result in assay [3], in [4], in assay [5] and in assay [6] was “inactive” throughout.
As to `Oc1ccc(/C=C/c2ccc(/C=C/c3ccc(O)cc3)c(Br)c2)cc1`, the outcome in [1], in assay [2] and in assay [7] was inactive. The Potency entry in assay [4] and in [5] was “inactive” throughout.
As to `Oc1cc2c(cc1O)C(c1ccccc1)CNCC2` (stereo not drawn), the call in assay [1] and in [7] was inactive. Moreover, the Potency result in [3], in assay [4] and in [5] was “inactive” throughout.
Turning to `O[Si](CCCN1CCCCC1)(c1ccc(F)cc1)C1CCCCC1` (stereo not drawn), the Potency entry in assay [8], in assay [3], in [4], in assay [5] and in [6] was “inactive” each time. The Potency in [9] and in [10] was 0.117 µM (active) in each case. In addition, the molecule was called inactive in assay [2].
Turning to `COc1ccccc1N1CCN(CCCNc2c(C)c(=O)n(C)c(=O)n2C)CC1`, the molecule was called inactive in assay [1] and in [2]. Moreover, the Potency result in assay [4] and in [5] was “inactive” in each case.
`CSC(N)=NCCC[C@H](N)C(=O)O`: the Potency result in assay [8], in [9], in [10], in assay [5] and in assay [6] was “inactive” in each case. For the same molecule, the molecule was classed as inactive in assay [2] and in assay [7].
Turning to `C[C@H](NC(=O)/C(C#N)=C/c1ccc(O)c(O)c1)c1ccccc1`, the outcome in assay [1], in assay [2] and in assay [7] was inactive. In [4], the Potency result was “inactive”. Moreover, the Potency in assay [6] is 31.6 µM (active).
For the molecule `N#C/C(=C\c1ccc(O)c(O)c1)C(=O)NCCCNC(=O)/C(C#N)=C/c1ccc(O)c(O)c1`, the result in [1] and in [7] was inactive.
Take `N#CC(=C(\N)Sc1ccccc1N)/C(C#N)=C(/N)Sc1ccccc1N`: the outcome in assay [1], in assay [2] and in assay [7] was inactive. For the same molecule, the Potency result in assay [3], in [4] and in assay [5] was “inactive” in each case.
For `C[C@]12C=CC(=O)C=C1CC[C@@H]1C2=CC[C@]2(C)[C@@H](C(=O)CN3CCN(c4cc(N5CCCC5)nc(N5CCCC5)n4)CC3)CC[C@@H]12`, in assay [1], the call was inactive. Further, the Potency entry in assay [4] was “inactive”.
As to `N#Cc1cc([N+](=O)[O-])c2sc(C(N)=O)[n+]([O-])c2c1`, the molecule was called inactive in [1], in [2] and in [7]. Further, the Potency result in assay [3], in assay [4] and in assay [5] was “inactive” throughout.
As to `S=C(S)N1CCCC1`, the molecule was called inactive in assay [1], in assay [2] and in assay [7]. Moreover, the Potency result in [3] and in assay [4] was “inactive” in each case.
In the case of `CCCCCCCCCC(=O)NC(CN1CCOCC1)[C@H](O)c1ccccc1` (stereo partly drawn), the result in assay [1], in assay [2] and in assay [7] was inactive. In addition, the Potency entry in [3], in assay [4], in assay [5] and in assay [6] was “inactive” in each case.
For `O=C1Cc2c([nH]c3ccc(Br)cc23)-c2ccccc2N1`, the call in assay [1], in assay [2] and in assay [7] was inactive. In addition, in assay [5], the Potency result was “inactive”.
For the molecule `CC(C)(C)NCC(O)COc1cccc2[nH]c(=O)[nH]c12` (stereo not drawn), the Potency result in assay [8], in assay [9], in [10], in assay [3], in assay [4] and in assay [5] was “inactive” throughout. Besides, the Potency result in [6] is “inactive”. Moreover, the outcome in assay [2] was inactive.
On to `O=c1ccc2c(OCCCCc3ccccc3)c3ccoc3cc2o1`, for which the Potency result in assay [10], in assay [3], in [4], in [5] and in assay [6] was “inactive” each time. Moreover, the molecule was called inactive in assay [2] and in assay [7].
With `C[C@@]1(C2CCCC2)Cc2cc(OCC(=O)O)c(Cl)c(Cl)c2C1=O`, the Potency result in [10], in assay [3], in assay [4], in [5] and in [6] was “inactive” throughout. Moreover, the molecule was called inactive in [2].
For the molecule `N#Cc1cc2nc(O)c(O)nc2cc1[N+](=O)[O-]`, the Potency result in assay [9], in [10], in [3], in assay [4], in [5] and in [6] was “inactive” throughout. For the same molecule, the result in assay [2] and in assay [7] was inactive.
As to `CN1CCc2cc(Cl)c(O)cc2[C@@H](c2ccccc2)C1`, the Potency result in [8], in assay [3], in assay [4], in [5] and in [6] was “inactive” in each case. For the same molecule, the call in assay [2] and in assay [7] was inactive.
In the case of `COc1cc(CC(=O)O)ccc1O`, the Potency entry in assay [9], in assay [10], in assay [3], in assay [4] and in assay [5] was “inactive” in each case. The result in assay [2] and in [7] was inactive. The Potency in [6] is 0.006 µM (active).
`NC(N)=N[C@@H](CCC(=O)O)C(=O)O`: the Potency entry in assay [8], in assay [9], in [3], in assay [4], in [5] and in [6] was “inactive” in each case. Further, the result in [2] and in assay [7] was inactive.
`Nc1ncnc2c1nc(Sc1ccc(Cl)cc1)n2[C@H]1OC2COP(=O)(O)O[C@@H]2C1O` (stereo partly drawn): the Potency entry in [8], in assay [3], in [5] and in assay [6] was “inactive” each time. Besides, the outcome in assay [2] and in assay [7] was inactive.
